JMJD2C inh = blocks human GASC-1 demethylase activity | GST-JMJD2C(1-420) H3K9me3 demethylation, DELFIA europium | inhibition, % at 2.35 µM | 0.069% of 330,000 active | AID 2099;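 active = more than half of a compound's replicate wells show inhibition beyond 50%, single wells judged on their own value; inconclusive = some, but no more than half, of replicates pass 50% inhibition; inactive = no replicate passes 50% inhibition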;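 note: signal counts dimethyl H3K9 product captured on neutravidin plate; 0% = median of DMSO wells and 100% = 0.3 times that DMSO median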
Granule exo inh = lytic granule exocytosis inhibition | TALL-104 LAMP-1 surface exposure, flow cytometry; cells stimulated with thapsigargin and PMA | inhibition, % at 10 µM | 0.66% of 360,000 active;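 active = inhibition above about 55%, limit read from the data; inconclusive = no clear call, values can overlap the other calls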
V-ATPase pHluor = regulators of yeast V-ATPase proton transport; 0.37% of 350,000 active; S. cerevisiae, pHLuorin cytosolic pH fluorescence; AID 504577; response, % at 10 µM; in the data active = response mostly above about 7.3%, no sharp cut-off; inactive = mostly below about 5.4%; note: actives read high
HTR2A ag = agonists of mouse serotonin 5-HT2A receptor (HTR2A). P35363. CHO-K1 mHTR2A beta-arrestin complementation, luminescence; percent of 30 µM serotonin response. activation, % at 7.6 µM. 0.66% of 360,000 active. AID 624169;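 active = activation above a run cutoff, the mean activation of all tested compounds plus 3 SD, cut at about 14% in these data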;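 note: 0% = plate median of compound wells and 100% = 30 µM serotonin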
VLA-4 inh = inhibition in a human VLA-4 binding assay | VLA-4 expressing cells, ligand binding flow cytometry | inhibition, % (about 7 µM as worked out from the volumes in the protocol) | 0.2% of 330,000 active | AID 2557; in the data active = inhibition above about 50%
Target sequence (P13612 whole entry, looked up): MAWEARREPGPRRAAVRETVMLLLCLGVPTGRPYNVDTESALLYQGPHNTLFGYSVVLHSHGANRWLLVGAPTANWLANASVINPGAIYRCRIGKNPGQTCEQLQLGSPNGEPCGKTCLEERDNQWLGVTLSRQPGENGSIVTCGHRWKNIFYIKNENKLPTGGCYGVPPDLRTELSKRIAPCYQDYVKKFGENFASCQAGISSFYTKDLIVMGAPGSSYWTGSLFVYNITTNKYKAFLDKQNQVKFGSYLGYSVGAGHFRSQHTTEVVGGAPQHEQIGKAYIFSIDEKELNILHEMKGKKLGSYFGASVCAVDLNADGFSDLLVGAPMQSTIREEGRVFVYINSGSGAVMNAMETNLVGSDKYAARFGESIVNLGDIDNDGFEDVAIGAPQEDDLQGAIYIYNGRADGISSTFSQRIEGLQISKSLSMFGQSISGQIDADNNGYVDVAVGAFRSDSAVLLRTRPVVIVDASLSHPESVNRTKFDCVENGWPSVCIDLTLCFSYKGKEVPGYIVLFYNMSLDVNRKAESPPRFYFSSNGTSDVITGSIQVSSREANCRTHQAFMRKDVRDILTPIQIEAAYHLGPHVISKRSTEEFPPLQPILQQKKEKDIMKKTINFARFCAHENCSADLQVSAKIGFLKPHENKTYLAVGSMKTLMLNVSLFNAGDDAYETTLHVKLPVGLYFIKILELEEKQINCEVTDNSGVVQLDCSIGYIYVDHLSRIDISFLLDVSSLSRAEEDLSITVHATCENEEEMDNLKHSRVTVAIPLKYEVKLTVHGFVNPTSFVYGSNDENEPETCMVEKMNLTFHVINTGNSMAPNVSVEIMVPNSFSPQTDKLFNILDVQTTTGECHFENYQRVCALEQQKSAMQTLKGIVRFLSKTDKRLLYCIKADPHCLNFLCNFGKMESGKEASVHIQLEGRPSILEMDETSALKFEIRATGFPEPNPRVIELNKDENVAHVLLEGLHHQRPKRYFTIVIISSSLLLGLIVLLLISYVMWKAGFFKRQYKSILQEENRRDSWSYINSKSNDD
MEX-5 binding = C. elegans MEX-5 TCR-2 RNA binding activity; Q9XUB2; MEX-5/FITC-TCR2 RNA binding, fluorescence polarization; active compounds read low; activity score (negative = inhibition of binding), % at 10 µM; 0.38% of 300,000 active; AID 1832;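 active = inhibition past about -25% in most replicates, and total fluorescence under double the plate's negative control median, limit read from the data; inconclusive = replicates evenly split on the limit, or fluorescence at least double controls; inactive = too little inhibition in most replicates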;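 note: 0% = DMSO and -100% = 5 µM competing unlabeled TCR2 RNA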
* marks the source's active call; other numbers are inactive results; i = inactive; ? = inconclusive; . = no result shown. Rows were chosen to be rich in hits. Some 2.2% of all compounds tested hit in one or more screens of this group.

SMILES | JMJD2C inh | Granule exo inh | V-ATPase pHluor | HTR2A ag | VLA-4 inh | MEX-5 binding
NC(=S)N/N=C/c1ccc(-c2ccc(Cl)c(Cl)c2)o1 | 5 | 27 | 5 | 1 | -2 | 1
COc1ccc(Sc2ccccc2CN(C)C)cc1OC | 6 | 0 | -1 | 2 | -27 | -3
Oc1c(C=C2N=c3ccccc3=N2)sc(=S)n1-c1ccc2ccccc2c1 | 0 | 59* | -1 | 0 | -2 | 1
CC(=O)N1c2ccccc2S(=O)(=O)c2ccccc21 | -5 | 0 | 3 | 1 | 14 | 0
COc1cc(OC)c(C(=O)NNC(=S)NC2CCCCC2)cc1OC | 2 | -1 | 1 | 0 | -13 | 0
O=C(/C=C\c1ccc(-c2ccccc2)o1)c1ccccc1 | 4 | 86* | -1 | 1 | 19 | 1
CCn1c(SCC(=O)Nc2nnc(C)s2)nnc1-c1ccncc1 | -3 | -3 | 1 | 7 | -8 | 2
Cc1cc(NC(=O)c2ccc([N+](=O)[O-])cc2Cl)no1 | 6 | 22 | -5 | 4 | 1 | -1
O=[N+]([O-])c1c(Nc2ccccc2O)cc(Cl)c2nonc12 | 10 | 61* | -4 | -11 | 35 | 2
CCCN(C(=O)CSc1ccccc1C(=O)O)C1CCS(=O)(=O)C1 (centres undefined) | -4 | -1 | 15* | 5 | 21 | .
Cc1c(N=C2Nc3cccc4cccc2c34)c(=O)n(-c2ccccc2)n1C | -4 | 0 | -1 | 2 | -8 | -41*
COC(=O)c1ccc(C(=O)N=c2sccn2C)cc1 | 0 | -1 | 5 | 14 | 0 | 1
CCN(CC)CCn1c2c(c(SCC(=O)Nc3ccc4c(c3)OCCO4)nc1=O)CCCC2 | -17 | -3 | 7 | -2 | -2 | 0
Cc1ccc(C)n1-c1ccc(C(=O)O)cc1 | -13 | . | . | . | 17 | -50*
CCOc1ccc(OCCC(=O)Nc2ccc3c(c2)OCO3)cc1 | -3 | 3 | -1 | 3 | 23 | .
CCOC(=O)c1cc(=O)n2c(nc3ccccc32)[nH]1 | 10 | -4 | -1 | -1 | 40 | 3
c1ccc2c(N3CCCCC3)nc(N3CCCCC3)nc2c1 | 36 | 1 | -1 | -4 | 1 | 1
CCCN1CCC(=NNc2ccc(C(=O)O)cc2)CC1 | 1 | -2 | -1 | 0 | 7 | -2
Cc1nn(-c2ccccc2)c(C)c1C(=O)OCC(=O)Nc1cccc(S(N)(=O)=O)c1 | 0 | 0 | 0 | -6 | -35 | .
O=C(OCc1ccc(Br)cc1)c1cnc(Cl)c(Cl)c1 | 4 | 61* | -4 | 0 | -21 | 2
COc1ccc(CS(=O)(=O)/C(Cl)=C(/Cl)C(=O)Nc2ccc(OC)nc2)cc1 | 18 | 84* | -3 | -8 | 16 | 1
CCOC(=O)C1(Cc2ccccc2)C(=O)Nc2ccccc21 (centres undefined) | -1 | -2 | 1 | 0 | 4 | 1
CCOC(=O)CCS(=O)(=O)c1nc(-c2ccccc2)cc(C(F)(F)F)n1 | -2 | 88* | -3 | -2 | 27 | 1
CCCN1C(=O)S/C(=C\c2ccc(N3CCOCC3)o2)C1=O | -2 | 81* | 1 | 0 | -15 | 30
O=C1C(=O)c2c(C(=O)c3ccccc3)coc2-c2ccccc21 | -10 | 92* | 1 | 1 | -8 | -3
SMILES | JMJD2C inh | Granule exo inh | V-ATPase pHluor | HTR2A ag | VLA-4 inh | MEX-5 binding
Cc1ccc(NC2=CC(=O)C(=O)c3ccccc32)cc1 | -31 | 1 | 3 | -5 | 10 | -3
CSCC(C)N1CCC(n2nccc2NC(=O)CCCc2ccccc2)CC1 (centres undefined) | 28 | -1 | -2 | -2 | 20 | -64*
COc1ccc(-c2nc(CN3CCN(C(=O)c4ccco4)CC3)c(C)o2)c(F)c1 | -11 | 4 | 3 | -1 | 1 | -2
COC(=O)c1ccccc1NC(=O)CSCC(=O)Nc1ccccc1 | 7 | 8 | . | 18* | 19 | -2
O=C1C2CC=C(Cl)CC2C(=O)N1CC1OCCc2ccccc21 (centres undefined) | 16 | 0 | -1 | 1 | -6 | -7
COC(=O)C1CCN(S(=O)(=O)Cc2ccccc2Cl)CC1 | -10 | 6 | 2 | 4 | -4 | 0
O=S(=O)(c1ccc(Cl)c(NC(=S)Nc2cccc(O)c2)c1)N1CCOCC1 | 8 | 1 | -1 | 0 | 12 | -1
O=C(OCCOc1ccccc1F)c1cccc(S(=O)(=O)N2CCOCC2)c1 | 2 | -15 | -4 | 4 | 49 | .
Cc1cccc(C2CC3(CC(C)(C)NC(=S)N3)Oc3cc(O)ccc32)c1 (centres undefined) | -1 | -1 | -1 | 1 | 1 | 1
COC(=O)CCCC1=CC2=CC(=O)C(C)(O)C(=O)C2=CO1 (centres undefined) | 2 | . | . | . | . | -39*
CCOC(=O)/C(=C\c1cccnc1)C(=O)c1cc(C(C)=O)c(Nc2ccccc2)s1 | 6 | 60* | -2 | -3 | 20 | 3
Nc1nnc2c(n1)CCCC2 | 0 | -4 | 2 | 6 | 8 | -32*
COc1ccccc1CN1CC(C(=O)N2CCC(OC)CC2)CCC1=O (centres undefined) | 9 | 0 | -3 | -3 | 0 | -1
CC(=O)C1=C(c2ccccc2)NC(=O)NC1c1ccc(O)c(O)c1 (centres undefined) | 6 | -3 | -1 | 0 | -5 | -29*
Cc1ccc(Nc2nc(C(=O)N3CCC(C(=O)N4CCN(C)CC4)CC3)cs2)cc1 | -7 | 1 | 0 | -3 | -19 | 0
COC1=CC(=O)C=C(OC)C1=O | . | 78* | -6 | 8 | . | .
Cc1cc(-c2csc(N)n2)c(C)n1C | 11 | 4 | -3 | 6 | -7 | -47*
Cc1cc2nc(C)n(CCCN)c2cc1C | 6 | 1 | 0 | -9 | -28 | 2
O=C(O)c1ccc2nc(-c3ccco3)c(-c3ccco3)nc2c1 | -30 | -1 | -2 | -3 | . | -29*
CSc1ccc(C=NNc2ccc(S(=O)(=O)Nc3ccccc3C(=O)O)cc2[N+](=O)[O-])cc1 | 103* | 2 | 2 | 1 | -1 | .
O=C(C(=O)c1ccc(O)cc1)c1ccccc1 | 1 | -9 | 0 | -1 | 58* | 0
O=C(O)c1ccc(NC2=C/C(=N/S(=O)(=O)c3ccccc3)c3ccccc3C2=O)cc1 | . | 58* | -7 | -2 | . | .
CCc1ccc2c(c1)Sc1ccccc1CC2N1CCN(C)CC1 (centres undefined) | -5 | 58* | -1 | 1 | 18 | 1
O=C(Oc1ccc2c(-c3ccccc3)cc(=O)oc2c1)c1cccs1 | 1 | -1 | 2 | 1 | 2 | 0
